Laboratory results as given in PubChem BioAssay AID1159580 (chemical genetic matrix, 2015).
In all, about 5,500 compounds went through this assay and about 2,000 (36%) were called active. Not shown: some 18% with an inconclusive outcome. Cut-off read from the data, not from the text of the source: active = normalized growth mostly below about 0.91 (no sharp cut-off); inconclusive = no clear call, values can overlap the other calls; inactive = mostly above about 0.92. The list shows a part of the results.

Experiment: chemical genetic growth profiling, strain panel (AID 1159580);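 note: tested at 20 µM; growth read once vehicle control cultures reached saturation at 30 °C; 1 = growth at the plate median or of vehicle wells; lower values mean less growth of the strain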
Conditions: growth OD

Measured: normalized growth

O=c1cc[nH]c(=S)[nH]1
inactive: S. cerevisiae deletion strains, locus YJR075W, strain HOC1, stronger effect = lower value 1.03 | S. cerevisiae deletion strains, locus YKL009W, strain mrt4, stronger effect = lower value 1.04 | S. cerevisiae deletion strains, locus YKL068W, stronger effect = lower value 1 | S. cerevisiae deletion strains, locus YKL085W, strain MDH1 (second series), stronger effect = lower value 1.01 | S. cerevisiae deletion strains, locus YKL085W, strain MDH1, stronger effect = lower value 1.01 | S. cerevisiae deletion strains, locus YKL160W, strain elf1, stronger effect = lower value 1.06 | S. cerevisiae deletion strains, locus YKL190W, strain CNB1, stronger effect = lower value 1.02 | S. cerevisiae deletion strains, locus YKR001C, strain vps1, stronger effect = lower value 1.05 | S. cerevisiae deletion strains, locus YKR026C, strain gcn3, stronger effect = lower value 1.01 | S. cerevisiae deletion strains, locus YKR091W, strain srl3, stronger effect = lower value 1 | S. cerevisiae deletion strains, locus YLL001W, strain dnm1, stronger effect = lower value 1.04 | S. cerevisiae deletion strains, locus YLL026W, stronger effect = lower value 0.999 | S. cerevisiae deletion strains, locus YLL041C, strain sdh2, stronger effect = lower value 1.01 | S. cerevisiae deletion strains, locus YLR027C, strain aat2, stronger effect = lower value 1.02 | S. cerevisiae deletion strains, locus YLR039C, strain RIC1, stronger effect = lower value 1.09 | S. cerevisiae deletion strains, locus YLR058C, strain SHM2, stronger effect = lower value 1.02 | S. cerevisiae deletion strains, locus YLR102C, strain apc9, stronger effect = lower value 0.992 | S. cerevisiae deletion strains, locus YLR113W, strain HOG1, stronger effect = lower value 1.01 | S. cerevisiae deletion strains, locus YLR221C, strain rsa3, stronger effect = lower value 1.01 | S. cerevisiae deletion strains, locus YLR258W, strain gsy2, stronger effect = lower value 0.989 | S. cerevisiae deletion strains, locus YLR262C, strain YPT6 (second series), stronger effect = lower value 1.03 | S. cerevisiae deletion strains, locus YLR262C, strain YPT6, stronger effect = lower value 1.08 | S. cerevisiae deletion strains, locus YLR268W, strain sec22, stronger effect = lower value 1.05 | S. cerevisiae deletion strains, locus YLR320W, strain mms22, stronger effect = lower value 1.06 | S. cerevisiae deletion strains, locus YLR330W, strain CHS5, stronger effect = lower value 1.03 | S. cerevisiae deletion strains, locus YLR342W, strain FKS1 (second series), stronger effect = lower value 1 | S. cerevisiae deletion strains, locus YLR342W, strain FKS1, stronger effect = lower value 1.01 | S. cerevisiae deletion strains, locus YLR357W, strain rsc2, stronger effect = lower value 1.04 | S. cerevisiae deletion strains, locus YLR370C, strain arc18, stronger effect = lower value 0.997 | S. cerevisiae deletion strains, locus YLR371W, strain rom2, stronger effect = lower value 0.996 | S. cerevisiae deletion strains, locus YLR384C, strain iki3, stronger effect = lower value 1.01 | S. cerevisiae deletion strains, locus YLR418C, strain cdc73, stronger effect = lower value 1.03 | S. cerevisiae deletion strains, locus YML016C, strain PPZ1, stronger effect = lower value 1.02 | S. cerevisiae deletion strains, locus YML032C, strain rad52, stronger effect = lower value 1.05 | S. cerevisiae deletion strains, locus YML120C, strain ndi1, stronger effect = lower value 1.01 | S. cerevisiae deletion strains, locus YML124C, strain tub3, stronger effect = lower value 1.01 | S. cerevisiae deletion strains, locus YMR058W, strain fet3, stronger effect = lower value 1.01 | S. cerevisiae deletion strains, locus YMR078C, strain ctf18, stronger effect = lower value 1.02 | S. cerevisiae deletion strains, locus YMR125W, strain sto1, stronger effect = lower value 1.05 | S. cerevisiae deletion strains, locus YMR129W, stronger effect = lower value 0.999 | S. cerevisiae deletion strains, locus YMR205C, strain PFK2, stronger effect = lower value 1.05 | S. cerevisiae deletion strains, locus YMR223W, strain ubp8, stronger effect = lower value 0.992 | S. cerevisiae deletion strains, locus YMR231W, strain pep5, stronger effect = lower value 1.01 | S. cerevisiae deletion strains, locus YMR263W, strain SAP30, stronger effect = lower value 1.03 | S. cerevisiae deletion strains, locus YMR307W, strain GAS1, stronger effect = lower value 1.01 | S. cerevisiae deletion strains, locus YNL067W, strain RPL9B, stronger effect = lower value 1.03 | S. cerevisiae deletion strains, locus YNL071W, strain lat1, stronger effect = lower value 1.02 | S. cerevisiae deletion strains, locus YNL128W, strain TEP1, stronger effect = lower value 1.03 | S. cerevisiae deletion strains, locus YNL153C, strain GIM3, stronger effect = lower value 1.03 | S. cerevisiae deletion strains, locus YNL183C, strain NPR1, stronger effect = lower value 0.921 | S. cerevisiae deletion strains, locus YNL209W, strain ssb2, stronger effect = lower value 1 | S. cerevisiae deletion strains, locus YNL233W, strain BNI4, stronger effect = lower value 1.01 | S. cerevisiae deletion strains, locus YNL248C, strain rpa49, stronger effect = lower value 1.09 | S. cerevisiae deletion strains, locus YNL250W, strain rad50, stronger effect = lower value 1.01 | S. cerevisiae deletion strains, locus YNL271C, strain bni1, stronger effect = lower value 1.01 | S. cerevisiae deletion strains, locus YNL298W, strain CLA4, stronger effect = lower value 1.02 | S. cerevisiae deletion strains, locus YNL307C, strain MCK1, stronger effect = lower value 1.01 | S. cerevisiae deletion strains, locus YNL322C, strain KRE1 (second series), stronger effect = lower value 1.02 | S. cerevisiae deletion strains, locus YNL322C, strain KRE1, stronger effect = lower value 1.02 | S. cerevisiae deletion strains, locus YNR049C, strain mso1, stronger effect = lower value 1 | S. cerevisiae deletion strains, locus YNR052C, strain pop2, stronger effect = lower value 1 | S. cerevisiae deletion strains, locus YOL006C, strain TOP1, stronger effect = lower value 1.1 | S. cerevisiae deletion strains, locus YOL012C, strain htz1 1.32 | S. cerevisiae deletion strains, locus YOL147C, strain pex11, stronger effect = lower value 1.01 | S. cerevisiae deletion strains, locus YOR001W, strain rrp6, stronger effect = lower value 0.972 | S. cerevisiae deletion strains, locus YOR061W, strain CKA2, stronger effect = lower value 1.02 | S. cerevisiae deletion strains, locus YOR069W, strain VPS5, stronger effect = lower value 1.01 | S. cerevisiae deletion strains, locus YOR070C, strain gyp1, stronger effect = lower value 0.997 | S. cerevisiae deletion strains, locus YOR080W, strain dia2, stronger effect = lower value 1 | S. cerevisiae deletion strains, locus YOR083W, strain WHI5, stronger effect = lower value 1.06 | S. cerevisiae deletion strains, locus YOR106W, strain vam3, stronger effect = lower value 1.05 | S. cerevisiae deletion strains, locus YOR136W, strain idh2, stronger effect = lower value 1.01 | S. cerevisiae deletion strains, locus YOR144C, strain elg1, stronger effect = lower value 1.02 | S. cerevisiae deletion strains, locus YOR184W, strain ser1, stronger effect = lower value 1.03 | S. cerevisiae deletion strains, locus YOR231W, strain MKK1, stronger effect = lower value 1.01 | S. cerevisiae deletion strains, locus YOR265W, strain rbl2, stronger effect = lower value 1.02 | S. cerevisiae deletion strains, locus YOR270C, strain vph1, stronger effect = lower value 1.04 | S. cerevisiae deletion strains, locus YOR290C, strain snf2, stronger effect = lower value 1.04 | S. cerevisiae deletion strains, locus YOR316C, strain cot1, stronger effect = lower value 0.998 | S. cerevisiae deletion strains, locus YPL051W, strain arl3, stronger effect = lower value 1.05 | S. cerevisiae deletion strains, locus YPL055C, strain LGE1, stronger effect = lower value 1.06 | S. cerevisiae deletion strains, locus YPL078C, strain atp4, stronger effect = lower value 1.06 | S. cerevisiae deletion strains, locus YPL106C, strain sse1, stronger effect = lower value 1 | S. cerevisiae deletion strains, locus YPL240C, strain hsp82, stronger effect = lower value 1.01 | S. cerevisiae deletion strains, locus YPL241C, strain CIN2, stronger effect = lower value 1.01 | S. cerevisiae deletion strains, locus YPL256C, strain CLN2, stronger effect = lower value 1 | S. cerevisiae deletion strains, locus YPR119W, strain clb2, stronger effect = lower value 1 | S. cerevisiae deletion strains, locus YPR141C, strain kar3, stronger effect = lower value 1.01 | S. cerevisiae deletion strains, locus YPR163C, strain tif3, stronger effect = lower value 1.02 | S. cerevisiae deletion strains, locus YPR167C, strain met16, stronger effect = lower value 1.02 | S. cerevisiae deletion strains, strain wtn01, stronger effect = lower value 1.04 | S. cerevisiae strains, strain wild type, stronger effect = lower value 1.03
